Screening data: PubChem BioAssay, National Center for Advancing Translational Sciences (NCATS)
Compounds with a hit are over-represented: about 9% of the library has one in this group of screens.
HPGD block = qHTS Assay for Inhibitors of HPGD (15-Hydroxyprostaglandin Dehydrogenase); AID 894, 2007; 150,000 compounds, 4.3% hits; purified HPGD, NADH fluorescence kinetic, PGE2 substrate; Potency, µM, hits mostly inhibitors; active = well fitted inhibition curve with a large enough effect, not every such curve was filed as active; inconclusive = small, poorly fitted or top-dose-only effect, or another doubt; inactive = no such curve, though single readings can be large or run the other way
Target sequence (P15428 whole entry, looked up): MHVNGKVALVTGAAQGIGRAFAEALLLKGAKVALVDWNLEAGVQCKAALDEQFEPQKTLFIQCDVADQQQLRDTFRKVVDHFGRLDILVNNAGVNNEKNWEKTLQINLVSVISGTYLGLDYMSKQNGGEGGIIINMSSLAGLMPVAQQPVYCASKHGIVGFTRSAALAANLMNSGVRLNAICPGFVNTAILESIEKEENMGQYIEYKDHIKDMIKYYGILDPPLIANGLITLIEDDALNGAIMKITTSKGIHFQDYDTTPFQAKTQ
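NADH formation kinetics: reaction with 30 uM PGE2 and 1 mM NAD+ (final), 20 nM enzyme, Tris-HCl pH 8 with Tween 20, after 15 min compound preincubation at room temperature. Fluorescence change, last versus first of five reads.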
LMNA splice mod = qHTS Assay for Modulators of Lamin A Splicing; HeLa LMNA splicing GFP/RFP minigene ratio, 48 h; Potency, µM (top dose mostly 46.1 µM), actives largely listed as inhibitors; 200,000 compounds, 0.01% hits; AID 1487, 2009; active = well fitted inhibition curve with a large enough effect in the signal ratio, with a control signal flat, not every such curve was filed as active; inconclusive = small, poorly fitted or top-dose-only effect, or effect the other way, or a change in a side signal; the % refers to the signal ratio
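Read-out is the ratio of GFP to DsRed2 object intensity, acquired by 488 nm laser-scanning cytometry on HeLa lamin A-EGFP minigene reporter cells. Compound incubation 48 hrs at 37 °C in Opti-MEM with 2% FBS; DMSO 0.5% final.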
HTT cytoprotect = qHTS Multiplex Assay to Identify Dual Action Probes in a Cell Model of Huntington: Cytoprotection (ATP) | PC12 HTT-Q103 induced, cytoprotection, ATP luminescence, 40 h | 230,000 compounds, 0.14% hits | Potency, µM (doses to about 56.4 µM), most hits filed as activators; also: nearly all actives have a fitted effect of over 45% in size
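Readout: ATPlite luminescence (ATP level). Model: stable PC12, inducible Htt exon1 Q103-GFP. Inducer: tebufenozide, 100 nM final. Compounds: dose series. No G418 in medium.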
ALDH1A1 inh = qHTS Assay for Inhibitors of Aldehyde Dehydrogenase 1 (ALDH1A1) | Aldehyde dehydrogenase 1A1 (Homo sapiens), P00352 | Purified ALDH1A1, NADH fluorescence, propionaldehyde substrate | Potency, µM (series often up to 75.3 µM), usual class: inhibitors | 220,000 compounds, 7.3% hits; active = well fitted inhibition curve with a large enough effect, not every such curve was filed as active; inconclusive = small, poorly fitted or top-dose-only effect, or another doubt; inactive = no such curve, though single readings can be large or run the other way
Target sequence (P00352 whole entry, looked up): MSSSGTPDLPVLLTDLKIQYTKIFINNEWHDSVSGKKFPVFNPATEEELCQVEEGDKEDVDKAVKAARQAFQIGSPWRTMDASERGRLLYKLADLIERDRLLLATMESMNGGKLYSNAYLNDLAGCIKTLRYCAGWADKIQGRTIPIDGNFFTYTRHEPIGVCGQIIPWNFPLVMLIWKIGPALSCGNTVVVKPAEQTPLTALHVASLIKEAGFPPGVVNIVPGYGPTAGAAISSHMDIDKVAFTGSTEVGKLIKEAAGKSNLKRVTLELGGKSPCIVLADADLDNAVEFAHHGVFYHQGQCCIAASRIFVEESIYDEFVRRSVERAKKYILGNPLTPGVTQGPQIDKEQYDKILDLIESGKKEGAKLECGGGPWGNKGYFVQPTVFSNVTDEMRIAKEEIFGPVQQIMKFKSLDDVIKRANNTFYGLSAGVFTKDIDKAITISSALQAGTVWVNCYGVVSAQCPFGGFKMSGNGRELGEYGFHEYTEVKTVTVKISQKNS
HttQ103 aggreg = qHTS Multiplex Assay to Identify Dual Action Probes in a Cell Model of Huntington: Aggregate Formation (GFP) | PC12 HttQ103-GFP aggregates, Acumen cytometry, 40 h | Potency, µM (doses to about 46.1 µM), usual class: inhibitors | 220,000 compounds, 1.1% hits | AID 1688, 2009; also: nearly all actives have a fitted effect of over 60% in size
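Multiplexed with ATP-based cell death, this channel scores GFP aggregates in PC12 cells expressing inducible HTTex1-Q103-GFP. Induction used 100 nM tebufenozide; compounds were tested in concentration series.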
KinaseGlo FLuc = Counterscreen for Luciferase (Kinase-Glo TM) Inhibition | Luciferin 4-monooxygenase (Photuris pensylvanica), Q27757 | Kinase-Glo luciferase, ATP luminescence, 8 min | Potency, µM (top dose mostly 38.3 µM), most hits filed as inhibitors | 200,000 compounds, 0.28% hits; also: nearly all actives have a fitted effect of over 60% in size
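Compound is pinned into ATP-containing buffer (10 uM ATP, imidazole pH 7.2, 7 mM MgCl2). Kinase-Glo luciferase reagent is then added. Light output is recorded following an 8-min room-temperature incubation.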
Large screens that a line does not name were inactive. Unless noted, calls follow the shape of the dose curve; as a rule, active = well fitted curve in the direction sought with a large enough effect; inconclusive = small, poorly fitted or top-dose-only effect, or another doubt; inactive = no such curve, though single readings can be large; an effect the other way counts as inactive or inconclusive.

Cc1nnc(Sc2cc(C(=O)NCc3ccco3)c3ccccc3n2)s1	HPGD block 2.2µM, LMNA splice mod inconclusive, ALDH1A1 inh inconclusive, HttQ103 aggreg inconclusive
O=[N+]([O-])c1ccc2c(c1)nc1n2CCCCC1	none (no result: HPGD block)
COc1ccc(N2C(=O)CC(Sc3nnnn3-c3ccc(F)cc3)C2=O)cc1 (configuration not stated)	LMNA splice mod inconclusive, ALDH1A1 inh 2.5µM (no result: HPGD block)
CC(/C=C\C=C\c1ccccc1)=N\NC(=O)c1cncc(Br)c1	ALDH1A1 inh 22µM (no result: HPGD block)
CCOC(=O)c1[nH]cc(-c2ccccc2)c1N1CCOCC1	HPGD block 4µM, ALDH1A1 inh 2.8µM
CCCNC(=O)CC(NS(=O)(=O)c1ccc(NC(C)=O)cc1)C(C)C (configuration not stated)	none (no result: HPGD block)
C[C@@H]1C[C@](C)(C(=O)c2ccco2)C=C1c1ccco1	ALDH1A1 inh 14µM (no result: LMNA splice mod, HttQ103 aggreg)
CCOc1ccc(S(=O)(=O)N(C)c2ccc(OCC(=O)Nc3nccs3)cc2)cc1	ALDH1A1 inh inconclusive (no result: HPGD block)
Cn1c(SCC(=O)N2CCCc3ccccc32)nnc1-c1ccccc1	LMNA splice mod inconclusive, ALDH1A1 inh 25µM
CC(C)c1ccc(N2C(=O)[C@@H]3Cc4ccccc4CN3C2=O)cc1	none
N/C(=N\N=C\c1ccc2c(c1)OCO2)c1nonc1N	LMNA splice mod inconclusive, KinaseGlo FLuc inconclusive (no result: HTT cytoprotect)
CCOC(=O)/C(C#N)=C/c1ccc(OC(=O)c2ccco2)c(OCC)c1	ALDH1A1 inh inconclusive, HttQ103 aggreg 8.9µM (no result: HPGD block, KinaseGlo FLuc)
Cc1cc(Nc2cc(F)ccc2C)n2ncnc2n1	none
COc1cccc(CNC(=O)CCCN2C(=O)CCn3nc(-c4cccn4C)cc32)c1	none (no result: HPGD block, HTT cytoprotect, ALDH1A1 inh, HttQ103 aggreg, KinaseGlo FLuc)
COc1ccc(C(=O)Nc2cccc(-c3nc4ncccc4o3)c2C)cc1OC	HttQ103 aggreg inconclusive
CN(C)S(=O)(=O)c1cccc(NC(=S)Nc2ccc(Cl)cc2Cl)c1	HPGD block inconclusive, ALDH1A1 inh 13µM
CCCn1c(O)c(N=NC(=O)c2cccnc2)c2cc(Br)ccc21	ALDH1A1 inh 1.1µM (no result: HPGD block, LMNA splice mod, KinaseGlo FLuc)
OCc1ccccc1N=c1ssnc1Cl	HPGD block 6.3µM, ALDH1A1 inh 0.89µM
Cc1cc2nc(-c3ccc(SCC(=O)Nc4ccc5c(c4)OCCO5)nc3)[nH]c2cc1C	HPGD block inconclusive, ALDH1A1 inh inconclusive, KinaseGlo FLuc 11µM
Cc1ccc(NCc2nnc(SCC(=O)N3CCc4ccccc43)n2C)cc1	ALDH1A1 inh 8.9µM
CCCc1ccc(C#N)c(SC2CC(=O)N(c3ccc(OC)cc3)C2=O)n1 (configuration not stated)	LMNA splice mod inconclusive, ALDH1A1 inh inconclusive (no result: HPGD block)
Cc1cc(Oc2ccc(C(C)(C)C)cc2)nc(N2CCOCC2)n1	none
COc1cc(C=O)ccc1OCC(=O)N1CCCC1	none (no result: HPGD block)
O=c1c2ccccc2cnn1CCOc1ccccc1	KinaseGlo FLuc 8.9µM
O=C(Nc1nnc(-c2ccccc2)o1)c1cc(Cl)sc1Cl	HPGD block inconclusive, LMNA splice mod inconclusive
CSc1nsc(/C=C/Nc2ccc(C(=O)O)cc2)c1C#N	ALDH1A1 inh 10µM (no result: HPGD block)
COc1ccc(C(=O)NCC(=O)Nc2cccc(S(=O)(=O)NCc3ccco3)c2)cc1OC	ALDH1A1 inh 20µM (no result: HPGD block)
CCOc1ccc(C(=O)NN2C(=O)C3C4C=CC(O4)C3C2=O)cc1 (configuration not stated)	ALDH1A1 inh 12.6µM
COc1ccc(C(=O)NNC(=S)Nc2ccccc2)cc1	none (no result: HPGD block)
O=C(Nc1ccc2c(c1)OCO2)C(c1ccccc1)N1CCN(C(=O)c2ccco2)CC1 (configuration not stated)	ALDH1A1 inh 3µM
O=C(NC(=S)Nc1cc(C(F)(F)F)ccc1N1CCOCC1)c1sc2ccccc2c1Cl	ALDH1A1 inh 7.9µM
O=c1c(Cc2ccc(Cl)cc2Cl)c(O)ccn1Cc1ccc(Cl)cc1	HPGD block inconclusive, LMNA splice mod inconclusive, ALDH1A1 inh inconclusive, HttQ103 aggreg 20µM
Cc1ccc(-n2c(C)cc(C(=O)NS(=O)(=O)c3ccc(C)cc3)c2C)cc1	none
O=C(NN1C(=O)C2C(C1=O)C1C=CC2C12CC2)c1ccccc1 (configuration not stated)	LMNA splice mod inconclusive (no result: HPGD block)
CCN(CC)C(=O)CC(c1cc(OC)c(OC)c(OC)c1)c1c(O)cc(OC)cc1OC (configuration not stated)	none (no result: HPGD block, LMNA splice mod, ALDH1A1 inh, KinaseGlo FLuc)
CN1C(=S)SC(N(O)C=C2C=CC(=O)C=C2)C1(C)C (configuration not stated)	none
Cc1ccc(-c2noc(CCC(=O)NC3CCN(Cc4ccccc4)CC3)n2)cc1	LMNA splice mod inconclusive, HttQ103 aggreg inconclusive
Cn1nc(C(F)(F)F)c(/C=N/OC(=O)c2ccccc2Cl)c1SCc1ccc(Cl)cc1	HttQ103 aggreg inconclusive
C=CCn1c(SCc2ccc([N+](=O)[O-])cc2)nnc1C(C)NC(=O)c1ccccc1 (configuration not stated)	none
CCSc1nc2nn(-c3ccccc3)c(=O)c-2c2n1CCCCC2	ALDH1A1 inh 2.5µM
O=C(NC1CSCC1OC(=O)c1ccccc1)c1ccccc1 (configuration not stated)	none (no result: HPGD block, LMNA splice mod, ALDH1A1 inh, KinaseGlo FLuc)
Cc1cc(C2=NNC(=NC3CC3)SC2)c(C)n1-c1c(C)n(C)n(-c2ccccc2)c1=O	ALDH1A1 inh 25.1µM, HttQ103 aggreg inconclusive (no result: HTT cytoprotect)
CCCN(CCC)C1=CC(=[N+]2CCCC2)CC(C)(C)C1	LMNA splice mod inconclusive, HttQ103 aggreg 11µM
CC(=O)Oc1ccc(OC(C)=O)c(SCCCCCN2CCOCC2)c1	HPGD block 18µM, LMNA splice mod inconclusive, HttQ103 aggreg inconclusive
Cc1cccc(NC(=S)N(CCN2CCOCC2)Cc2ccccc2F)c1	LMNA splice mod inconclusive (no result: HPGD block)
COc1ccccc1NC(=O)C1C2C=CC(O2)C1C(=O)O (configuration not stated)	ALDH1A1 inh inconclusive
CC(C)Cc1nnc(NC(=O)CSc2nc(-c3ccccc3)cc(=O)[nH]2)s1	none (no result: HPGD block, LMNA splice mod, KinaseGlo FLuc)
C=CCOC(=O)C1=C[C@@H](c2csc3ccccc23)C[C@@H](OCc2ccc(CO)cc2)O1	ALDH1A1 inh 25.1µM (no result: HPGD block, LMNA splice mod, KinaseGlo FLuc)
O=C(CN1C(=O)S/C(=C/c2cc(Br)cs2)C1=O)N1CCOCC1	HTT cytoprotect inconclusive, ALDH1A1 inh 22µM
O=c1[nH]cnc2nc(-c3ccccc3)c(-c3ccccc3)nc12	HPGD block inconclusive, ALDH1A1 inh inconclusive, HttQ103 aggreg 14µM
c1ccc(N2CCN(Cc3cn4ccccc4n3)CC2)cc1	none (no result: HPGD block)
CC1=CN2C(=N)/C(=C/c3cn(CCCOc4ccccc4C)c4ccccc34)C(=O)N=C2S1	HPGD block inconclusive, ALDH1A1 inh inconclusive
Cc1ccccc1CNC(=O)c1ccccc1C	HPGD block inconclusive
Cn1c(Sc2ccc([N+](=O)[O-])cc2C(F)(F)F)nnc1-c1ccccc1	none
COc1ccc(S(=O)(=O)Nc2nnc(C(C)C)s2)cc1	ALDH1A1 inh inconclusive
